The source of these data is ChEMBL document CHEMBL1201862, “PubChem BioAssay data set” (2004).

Among all 57,000 […] or so, about 4,200 (7.4%) were called active. Cut-off read from the data, not from the text of the source: active = GI50 up to about 1.1 µM and inactive = higher. Only a sample is shown. Potency and affinity values are given separately.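 Where inhibition never reached the appropriate level, the endpoint shown equals the highest concentration tested. Otherwise, values were interpolated linearly from a five-concentration, 48-hour dose response in 96-well plates. GI50: concentration for 50% inhibition of growth.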

In the experiment the test system is UACC-62. Put plainly: NCI tumour cell line growth inhibition, 48 h.
The substance “[Bis(aminomethyl)tetramethylenesilane]dichloropaltinum(II), CHEMBL2146205” registered a GI50 of 16 µM.
As for “[Bis(aminomethyl)ethylmethylsilane]tetrachloroplatinum(IV), CHEMBL2146192”, the GI50 is 2.39 µM.
In the case of CISPLATIN, CHEMBL11359, the GI50 worked out at 1.18 µM.
For “[Bis(aminomethyl)dimethylsilane]tetrachloroplatinum(IV), CHEMBL2146190”, the GI50 is 4.57 µM.
The value for “[Bis(aminomethyl)pentamethylenesilane]tetrachloropaltinum(IV), CHEMBL2146204” was 0.935 µM.
Substance “[Bis(aminomethyl)diethylsilane]tetrachloroplatinum(IV), CHEMBL2146203” showed a GI50 of 3.93 µM.
“cis-Bis[[(trimethylsilyl)methyl]amino]tetrachloroplatinum(IV), CHEMBL2146191” registered a GI50 of 5.21 µM.
Turning to “[Bis(aminomethyl)pentamethylenesilane]dichloropaltinum(II), CHEMBL2146202”, the GI50 was found to be 2.72 µM.
As for “[Bis(aminomethyl)dimethylsilane]dichloroplatinum (II), CHEMBL2146201”, the GI50 was found to be 15.3 µM.
As to “mu-(1,7-nanodiamine-N,N')bis-(cis-aminedichloroplatimum (II)), CHEMBL2146215”, the GI50 was 3.44 µM.
Regarding “[Bis(aminomethyl)tetramethylenesilane]tetrachloropaltinum(IV), CHEMBL2146189”, the GI50 was 3.87 µM.
